Targets with a hit are over-represented here; the source holds about 7,900 in all. About 0.6% of all pairs of compound and target were hits.
Key:
Assay in all cases: log2 fold change, soluble protein after heating vs DMSO (PISA); higher = thermal stabilisation; K562 cells, 10 uM, 30 min; active = over 0.2 and 3.5 SD of the protein, either way, in both replicates (recomputed)
[1] = compound: COC1=CC=C(C=C1)CN2C=CC3=C2C=C(C=C3)C(=O)NO
Procedure, shortened: (§1)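 K562 cells (2×10^6 cells/mL) were treated with 10 μM compound for 30 min, and aliquots were heated for 3 min over 48°C-58°C. Pooled aliquots were extracted in PBS with 0.5% NP-40 at 4°C, and the supernatant after 21,000xg for 90 min was measured by TMTpro 16plex LC-MS/MS with channel sums equalised. Reported thermal stability, relative to control samples and from duplicates, is a log2 fold change.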

[2] = compound: CON(C)C(=O)N1N=C(c2cc(F)ccc2F)S[C@@]1(CCCN)c1ccccc1 [filanesib]
Procedure, shortened: as §1

[3] = compound: CO[C@H]1C[C@@H]2CC[C@@H](C)[C@@](O)(O2)C(=O)C(=O)N2CCCC[C@H]2C(=O)O[C@H]([C@H](C)C[C@@H]2CC[C@H](n3cnnn3)[C@H](OC)C2)CC(=O)[C@H](C)/C=C(\C)[C@@H](O)[C@@H](OC)C(=O)[C@H](C)C[C@H](C)/C=C/C=C/C=C/1C [zotarolimus]
Procedure, shortened: as §1

[4] = compound: COc1cc(C(=O)O)ccc1NC(=O)[C@@H]1N[C@@H](CC(C)(C)C)[C@](C#N)(c2ccc(Cl)cc2F)[C@H]1c1cccc(Cl)c1F [idasanutlin]
Procedure, shortened: as §1

[5] = compound: COc1cc(Nc2ncc3c(n2)-c2ccc(Cl)cc2C(c2c(F)cccc2OC)=NC3)ccc1C(=O)O [alisertib]
Procedure, shortened: as §1

[6] = compound: COc1cc2nc(-c3cc(F)ccc3O)nc(N[C@@H]3CNC[C@H]3C(C)(C)O)c2cc1OC
Procedure, shortened: as §1

[7] = compound: COc1cc2ncnc(Nc3ccc(F)c(Cl)c3)c2cc1OCCCN1CCOCC1 [gefitinib]
Procedure, shortened: as §1

[8] = compound: COc1cccc2cc(-c3nc([C@H]4CC[C@H](C(=O)O)CC4)n4ncnc(N)c34)[nH]c12
Procedure, shortened: as §1

[9] = compound: CS(=O)(=O)CCNCc1ccc(-c2ccc3ncnc(Nc4ccc(OCc5cccc(F)c5)c(Cl)c4)c3c2)o1 [lapatinib]
Procedure, shortened: as §1

[10] = compound: CS(=O)(=O)c1ccc(-c2cnc(N)c(C(=O)Nc3ccccc3)n2)cc1
Procedure, shortened: as §1

[11] = compound: C[C@@H](Oc1cc(-c2cnn(C3CCNCC3)c2)cnc1N)c1c(Cl)ccc(F)c1Cl [crizotinib]
Procedure, shortened: as §1

[12] = compound: C[C@@H]1COCCN1C2=NC(=NC(=C2)C3(CC3)S(=O)(=O)C)C4=C5C=CNC5=CC=C4
Procedure, shortened: as §1

[13] = compound: C[C@H](C1=CC=C(C=C1)C(=O)NC2=C3C=CNC3=NC=C2)N
Procedure, shortened: as §1

[14] = compound: C[C@H](Nc1ncnc2nc[nH]c12)c1cc2cccc(Cl)c2c(=O)n1-c1ccccc1 [duvelisib]
Procedure, shortened: as §1

[15] = compound: Cc1cc(Nc2cc(N3CCN(C)CC3)nc(Sc3ccc(NC(=O)C4CC4)cc3)n2)n[nH]1 [tozasertib]
Procedure, shortened: as §1

[16] = compound: Cc1cc(SCc2sc(-c3ccc(C(F)(F)F)cc3)nc2C)ccc1OCC(=O)O
Procedure, shortened: as §1

[17] = compound: Cc1ccc(-n2nc(C(C)(C)C)cc2NC(=O)Nc2ccc(OCCN3CCOCC3)c3ccccc23)cc1 [doramapimod]
Procedure, shortened: as §1

[18] = compound: Cc1ccc(C(=O)N(CCCN)[C@@H](c2nc3cc(Cl)ccc3c(=O)n2Cc2ccccc2)C(C)C)cc1 [ispinesib]
Procedure, shortened: as §1

[19] = compound: CS(=O)(=O)N1CCN(Cc2cc3nc(-c4cccc5[nH]ncc45)nc(N4CCOCC4)c3s2)CC1 [pictilisib]
Procedure, shortened: as §1

[20] = compound: Cc1cc(Nc2cc(CN3CCOCC3)c3nc(C)c(Cc4ccc(Cl)cc4F)n3n2)n[nH]1 [gandotinib]
Procedure, shortened: as §1

Measured: log2 fold change

TMBIM6 isoform 2 (UniProt P55061)
Sequence of UniProt P55061 (P55061 whole entry, looked up): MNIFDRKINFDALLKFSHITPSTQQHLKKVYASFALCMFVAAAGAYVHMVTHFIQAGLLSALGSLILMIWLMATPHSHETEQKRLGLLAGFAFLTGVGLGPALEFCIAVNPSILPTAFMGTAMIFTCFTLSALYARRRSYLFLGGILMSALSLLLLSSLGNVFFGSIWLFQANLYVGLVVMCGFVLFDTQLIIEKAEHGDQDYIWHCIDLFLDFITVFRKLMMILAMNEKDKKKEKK
active: [4] -0.51 | [6] -0.535 | [11] -0.451
inactive: [1] -0.007 | [2] -0.233 | [3] -0.099 | [5] -0.27 | [7] -0.087 | [8] -0.165 | [9] -0.196 | [10] -0.066 | [12] 0.033 | [13] -0.049 | [14] 0.046 | [15] -0.066 | [16] -0.03 | [17] -0.053 | [18] -0.407

SMDT1 (UniProt Q9H4I9)
Sequence of UniProt Q9H4I9 (Q9H4I9 whole entry, looked up): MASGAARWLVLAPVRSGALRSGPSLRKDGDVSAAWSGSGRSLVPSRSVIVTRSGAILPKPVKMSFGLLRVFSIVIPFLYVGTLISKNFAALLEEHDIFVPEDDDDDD
active: [2] -0.39
inactive: [1] -0.053 | [3] -0.014 | [4] -0.087 | [5] -0.058 | [8] 0.014 | [19] 0.095 | [10] 0.144 | [11] 0.042 | [12] 0.017 | [13] -0.035 | [14] 0.026 | [20] -0.23 | [15] -0.014 | [16] 0 | [17] 0.054

STK38L (UniProt Q9Y2H1)
Sequence of UniProt Q9Y2H1 (Q9Y2H1 whole entry, looked up): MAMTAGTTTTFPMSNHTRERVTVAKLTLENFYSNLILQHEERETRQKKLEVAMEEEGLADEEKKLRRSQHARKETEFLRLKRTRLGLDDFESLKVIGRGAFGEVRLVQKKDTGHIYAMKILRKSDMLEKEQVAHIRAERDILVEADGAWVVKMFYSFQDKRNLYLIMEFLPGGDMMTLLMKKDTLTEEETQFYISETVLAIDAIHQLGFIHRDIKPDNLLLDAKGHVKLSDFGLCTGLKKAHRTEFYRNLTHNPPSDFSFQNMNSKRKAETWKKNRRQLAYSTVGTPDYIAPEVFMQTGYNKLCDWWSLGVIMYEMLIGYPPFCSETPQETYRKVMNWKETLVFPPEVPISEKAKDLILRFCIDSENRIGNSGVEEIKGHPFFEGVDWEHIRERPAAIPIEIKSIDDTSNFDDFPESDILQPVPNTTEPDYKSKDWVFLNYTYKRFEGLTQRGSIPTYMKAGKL
inactive: [1] -0.007 | [2] -0.009 | [3] 0.036 | [4] -0.095 | [5] 0.037 | [7] 0.029 | [8] -0.064 | [19] 0.05 | [10] 0.028 | [11] 0.065 | [12] 0.069 | [13] -0.055 | [14] -0.04 | [20] -0.105 | [15] 0.003 | [16] 0.116 | [17] -0.022 | [18] -0.093

THAP9 (UniProt Q9H5L6)
inactive: [1] 0.434 | [3] -0.139 | [4] 0.008 | [5] -0.068 | [7] -0.142 | [8] 0.011 | [11] -0.004 | [13] -0.105 | [14] 0.168 | [16] -0.245 | [17] 0.041 | [18] -0.21

TEX30 (UniProt Q5JUR7)
Sequence of UniProt Q5JUR7 (Q5JUR7 whole entry, looked up): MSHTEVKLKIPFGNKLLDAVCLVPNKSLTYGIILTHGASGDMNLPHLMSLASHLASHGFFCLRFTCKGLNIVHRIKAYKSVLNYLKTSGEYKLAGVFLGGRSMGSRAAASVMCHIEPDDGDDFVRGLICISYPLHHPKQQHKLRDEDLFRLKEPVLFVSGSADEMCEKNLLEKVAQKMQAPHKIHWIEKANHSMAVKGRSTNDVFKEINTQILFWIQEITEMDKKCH
inactive: [1] -0.063 | [3] 0.031 | [4] -0.02 | [5] 0.029 | [6] 0.07 | [7] -0.079 | [8] 0.031 | [9] -0.029 | [19] 0.057 | [11] -0.206 | [12] 0.073 | [13] 0.044 | [14] 0.031 | [20] -0.292 | [15] 0.045 | [16] 0.067 | [17] 0.059 | [18] -0.295

SMARCB1 (UniProt Q12824)
Sequence of UniProt Q12824 (Q12824 whole entry, looked up): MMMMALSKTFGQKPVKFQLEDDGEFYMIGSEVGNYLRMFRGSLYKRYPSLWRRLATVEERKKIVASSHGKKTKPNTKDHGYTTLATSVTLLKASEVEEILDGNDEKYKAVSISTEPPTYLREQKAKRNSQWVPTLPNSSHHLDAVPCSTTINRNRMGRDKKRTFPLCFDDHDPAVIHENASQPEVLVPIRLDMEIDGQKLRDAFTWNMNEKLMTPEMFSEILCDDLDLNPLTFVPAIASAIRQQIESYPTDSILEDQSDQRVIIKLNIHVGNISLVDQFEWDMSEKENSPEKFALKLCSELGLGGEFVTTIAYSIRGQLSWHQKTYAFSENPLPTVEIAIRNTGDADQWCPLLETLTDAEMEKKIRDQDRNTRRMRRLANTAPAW
inactive: [1] -0.116 | [2] 0.026 | [3] 0.136 | [19] 0.424 | [10] 0.024 | [11] -0.128 | [13] 0.284 | [14] 0.241 | [20] 0.49 | [15] 0.252 | [16] 0.097 | [17] 0.049

TBC1D2 (UniProt Q9BYX2)
Sequence of UniProt Q9BYX2 (Q9BYX2 whole entry, looked up): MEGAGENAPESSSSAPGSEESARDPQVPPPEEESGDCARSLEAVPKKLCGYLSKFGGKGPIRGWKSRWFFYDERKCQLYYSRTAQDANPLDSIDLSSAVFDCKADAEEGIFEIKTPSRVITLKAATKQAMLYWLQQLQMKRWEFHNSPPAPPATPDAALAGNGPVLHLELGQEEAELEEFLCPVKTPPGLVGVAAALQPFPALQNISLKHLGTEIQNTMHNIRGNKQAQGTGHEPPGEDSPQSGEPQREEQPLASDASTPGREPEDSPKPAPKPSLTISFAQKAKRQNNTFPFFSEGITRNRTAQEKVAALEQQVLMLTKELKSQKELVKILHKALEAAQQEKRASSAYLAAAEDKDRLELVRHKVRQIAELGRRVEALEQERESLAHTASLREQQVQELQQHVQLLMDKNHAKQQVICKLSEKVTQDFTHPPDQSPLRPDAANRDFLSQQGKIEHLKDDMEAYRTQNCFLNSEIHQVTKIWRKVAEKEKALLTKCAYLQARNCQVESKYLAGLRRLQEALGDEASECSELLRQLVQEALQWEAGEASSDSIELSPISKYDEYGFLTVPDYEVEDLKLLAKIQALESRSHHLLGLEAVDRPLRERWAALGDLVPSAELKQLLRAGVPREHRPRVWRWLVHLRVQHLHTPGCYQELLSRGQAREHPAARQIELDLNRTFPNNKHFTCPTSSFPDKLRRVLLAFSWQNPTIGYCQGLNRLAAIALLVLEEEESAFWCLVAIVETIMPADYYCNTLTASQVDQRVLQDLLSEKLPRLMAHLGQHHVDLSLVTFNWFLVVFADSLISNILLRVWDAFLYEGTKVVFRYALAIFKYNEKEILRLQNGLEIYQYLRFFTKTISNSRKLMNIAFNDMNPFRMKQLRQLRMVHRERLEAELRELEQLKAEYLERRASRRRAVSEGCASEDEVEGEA
inactive: [4] 0.016 | [5] -0.053 | [8] -0.211 | [19] -0.097 | [12] 0.064 | [20] -0.04

TDP1 (UniProt Q9NUW8)
inactive: [3] -0.015 | [13] 0.145

SLC46A1 (UniProt Q96NT5)
Sequence of UniProt Q96NT5 (Q96NT5 whole entry, looked up): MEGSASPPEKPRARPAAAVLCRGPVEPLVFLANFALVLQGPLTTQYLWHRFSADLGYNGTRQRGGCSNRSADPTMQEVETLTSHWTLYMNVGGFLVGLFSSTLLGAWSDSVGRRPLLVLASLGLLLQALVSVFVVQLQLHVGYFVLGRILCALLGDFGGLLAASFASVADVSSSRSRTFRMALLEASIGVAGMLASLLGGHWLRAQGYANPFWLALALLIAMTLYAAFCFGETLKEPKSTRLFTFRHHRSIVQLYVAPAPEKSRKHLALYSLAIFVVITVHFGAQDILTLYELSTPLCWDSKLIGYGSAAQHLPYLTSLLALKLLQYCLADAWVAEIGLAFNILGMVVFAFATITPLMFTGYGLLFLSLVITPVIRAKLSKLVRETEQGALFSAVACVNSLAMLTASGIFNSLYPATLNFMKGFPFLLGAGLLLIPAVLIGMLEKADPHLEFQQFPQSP
inactive: [3] -0.095 | [4] -0.107 | [19] 0.061 | [13] -0.047 | [20] -0.006 | [15] 0.035

TK1 (UniProt K7ERV3)
inactive: [2] 0.005 | [3] -0.034 | [4] -0.075 | [5] 0.121 | [6] -0.107 | [7] 0.026 | [8] 0 | [9] -0.107 | [19] 0.102 | [10] 0 | [12] 0.021 | [13] 0.182 | [14] 0.046 | [20] -0.029 | [15] 0.012 | [16] -0.041 | [18] 0.005

TAF6L (UniProt Q9Y6J9)
Sequence of UniProt Q9Y6J9 (Q9Y6J9 whole entry, looked up): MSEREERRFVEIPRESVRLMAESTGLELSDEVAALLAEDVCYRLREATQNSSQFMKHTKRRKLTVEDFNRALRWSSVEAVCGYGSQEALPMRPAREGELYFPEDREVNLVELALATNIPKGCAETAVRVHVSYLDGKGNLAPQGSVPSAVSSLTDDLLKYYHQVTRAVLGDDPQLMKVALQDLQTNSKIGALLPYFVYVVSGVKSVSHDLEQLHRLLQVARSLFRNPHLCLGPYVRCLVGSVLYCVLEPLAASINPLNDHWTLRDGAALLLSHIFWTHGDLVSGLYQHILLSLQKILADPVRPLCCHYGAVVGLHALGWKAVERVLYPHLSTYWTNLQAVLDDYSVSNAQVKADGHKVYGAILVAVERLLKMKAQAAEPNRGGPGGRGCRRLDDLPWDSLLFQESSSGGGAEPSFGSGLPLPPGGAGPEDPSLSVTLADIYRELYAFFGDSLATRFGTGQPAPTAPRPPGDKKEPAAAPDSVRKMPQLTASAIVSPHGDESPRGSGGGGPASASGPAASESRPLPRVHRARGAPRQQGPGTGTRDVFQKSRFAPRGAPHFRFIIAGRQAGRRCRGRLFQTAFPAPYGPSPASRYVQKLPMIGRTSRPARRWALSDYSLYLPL
inactive: [2] 0.177 | [3] 0.049 | [4] 0.001 | [5] -0.13 | [6] 0.166 | [7] 0.054 | [8] 0.038 | [9] -0.133 | [19] 0.166 | [10] -0.035 | [13] 0.058 | [14] 0.246 | [20] -0.08 | [15] 0.115 | [16] -0.121 | [18] -0.045

SREBF1 isoform 4 (UniProt P36956)
Sequence of UniProt P36956 (P36956 whole entry, looked up): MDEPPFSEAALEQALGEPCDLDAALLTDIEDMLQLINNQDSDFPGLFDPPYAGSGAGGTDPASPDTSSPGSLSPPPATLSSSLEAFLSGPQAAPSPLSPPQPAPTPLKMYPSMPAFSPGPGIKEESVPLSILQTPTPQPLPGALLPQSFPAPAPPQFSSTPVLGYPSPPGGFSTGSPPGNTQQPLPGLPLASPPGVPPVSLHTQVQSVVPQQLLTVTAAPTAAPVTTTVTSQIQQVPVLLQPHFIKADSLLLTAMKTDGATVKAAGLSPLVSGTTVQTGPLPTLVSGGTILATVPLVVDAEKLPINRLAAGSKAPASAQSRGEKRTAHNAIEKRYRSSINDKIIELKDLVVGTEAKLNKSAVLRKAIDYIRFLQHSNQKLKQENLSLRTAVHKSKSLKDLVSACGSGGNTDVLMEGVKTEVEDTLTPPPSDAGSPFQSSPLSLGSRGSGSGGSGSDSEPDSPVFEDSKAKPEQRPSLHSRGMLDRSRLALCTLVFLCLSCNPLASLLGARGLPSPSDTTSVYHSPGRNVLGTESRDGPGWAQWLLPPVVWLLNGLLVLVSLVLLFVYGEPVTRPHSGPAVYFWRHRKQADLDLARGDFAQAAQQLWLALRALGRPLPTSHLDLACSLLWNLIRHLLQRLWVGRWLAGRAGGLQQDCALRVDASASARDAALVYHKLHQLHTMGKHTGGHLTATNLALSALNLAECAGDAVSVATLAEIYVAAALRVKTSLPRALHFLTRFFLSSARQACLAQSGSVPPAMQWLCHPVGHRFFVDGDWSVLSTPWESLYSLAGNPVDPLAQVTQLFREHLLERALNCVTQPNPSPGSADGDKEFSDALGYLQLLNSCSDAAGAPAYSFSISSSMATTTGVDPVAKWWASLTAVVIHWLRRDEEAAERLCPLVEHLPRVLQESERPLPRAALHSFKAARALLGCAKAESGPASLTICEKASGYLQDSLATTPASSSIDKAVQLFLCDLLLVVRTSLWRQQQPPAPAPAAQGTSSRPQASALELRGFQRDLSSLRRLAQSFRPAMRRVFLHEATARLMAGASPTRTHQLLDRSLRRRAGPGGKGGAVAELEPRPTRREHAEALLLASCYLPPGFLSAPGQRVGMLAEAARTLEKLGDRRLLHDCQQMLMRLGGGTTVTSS
inactive: [1] -0.089 | [5] -0.014 | [8] 0.098 | [11] 0.106 | [12] 0.084 | [14] -0.083 | [16] 0.089 | [17] 0.098

SLC39A1 (UniProt Q9NY26)
inactive: [3] -0.15 | [19] -0.053 | [13] 0.023 | [20] -0.137

SPIN4 (UniProt Q56A73)
inactive: [11] 0.108 | [17] -0.213
active: [1] -1.43

SLC35B1 isoform 2 (UniProt P78383)
inactive: [1] -0.106 | [2] -0.037 | [3] -0.005 | [5] -0.232 | [7] -0.022 | [8] 0.129 | [10] 0.049 | [11] -0.053 | [12] -0.042 | [14] 0.171 | [15] 0.075 | [16] 0 | [17] -0.061 | [18] -0.043
active: [13] -0.535

SSB (UniProt E7ERC4)
inactive: [5] 0.494 | [8] -0.37 | [19] -0.086 | [14] 0.399 | [20] -0.352 | [16] 0.337

TAOK2 (UniProt Q9UL54)
inactive: [1] 0.189 | [5] 0.107 | [6] -0.02 | [7] -0.095 | [8] 0.003 | [9] 0.022 | [19] 0.003 | [11] 0.157 | [12] -0.108 | [20] -0.045 | [15] -0.02 | [17] -0.036 | [18] 0.035

TENT5C (UniProt Q5VWP2)
active: [3] -0.56
inactive: [1] -0.133 | [2] 0.049 | [5] 0 | [6] 0.075 | [7] 0.002 | [8] -0.021 | [9] -0.092 | [19] 0.168 | [10] 0.044 | [11] 0.043 | [13] 0.011 | [14] 0.111 | [20] 0.142 | [15] -0.05 | [16] 0.174 | [17] 0.061 | [18] 0.055

SNRK (UniProt Q9NRH2)
active: [6] 0.84
inactive: [1] 0.15 | [2] 0.158 | [9] 0.016 | [10] 0.008 | [11] -0.026 | [14] -0.162 | [16] -0.067 | [17] 0.001

TM7SF2 (UniProt O76062)
Sequence of UniProt O76062 (O76062 whole entry, looked up): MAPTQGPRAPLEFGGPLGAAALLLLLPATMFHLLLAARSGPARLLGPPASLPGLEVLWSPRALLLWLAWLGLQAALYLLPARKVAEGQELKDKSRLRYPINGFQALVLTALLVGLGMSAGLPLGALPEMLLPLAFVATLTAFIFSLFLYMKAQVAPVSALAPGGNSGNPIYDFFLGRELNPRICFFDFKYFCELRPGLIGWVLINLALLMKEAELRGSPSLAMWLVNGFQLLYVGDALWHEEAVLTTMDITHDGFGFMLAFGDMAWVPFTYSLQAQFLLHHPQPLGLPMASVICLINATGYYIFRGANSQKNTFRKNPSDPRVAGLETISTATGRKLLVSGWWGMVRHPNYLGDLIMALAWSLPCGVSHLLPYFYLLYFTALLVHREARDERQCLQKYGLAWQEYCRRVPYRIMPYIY
inactive: [2] -0.142 | [3] -0.018 | [6] -0.143 | [7] 0.059 | [9] 0 | [10] -0.044 | [13] 0.028 | [14] -0.075 | [16] 0.028 | [18] -0.451

STK17B (UniProt O94768)
inactive: [1] 0.01 | [11] -0.227 | [17] -0.085

TCOF1 isoform 3 (UniProt Q13428)
inactive: [2] -0.152 | [19] 0.188 | [10] -0.103 | [12] 0.542 | [20] -0.166 | [15] 0.073 | [18] -0.185

SLC8B1 (UniProt Q6J4K2)
active: [11] -0.793 | [18] -0.477
inactive: [1] 0.044 | [3] -0.097 | [4] -0.034 | [6] 0.132 | [9] 0.066 | [19] 0.016 | [13] 0.129 | [14] 0.196 | [20] -0.053 | [16] -0.073 | [17] 0.046

TCOF1 isoform 6 (UniProt Q13428)
inactive: [1] -0.318 | [2] -0.087 | [3] -0.062 | [5] -0.263 | [7] 0.028 | [8] -0.105 | [10] -0.07 | [11] 0.032 | [13] -0.025 | [15] -0.008 | [17] -0.068 | [18] -0.122

TACC2 (UniProt O95359)
inactive: [2] -0.107 | [3] -0.003 | [4] -0.042 | [5] 0.1 | [6] 0.01 | [7] -0.027 | [8] 0.011 | [9] 0.011 | [19] 0.046 | [10] -0.045 | [13] -0.013 | [14] 0.058 | [20] -0.154 | [15] 0.056 | [16] -0.005 | [18] 0.145

From the supplement of paper PMC10849652
